Screens deposited in PubChem by National Center for Advancing Translational Sciences (NCATS).
VP16 counter: VP16 counterscreen qHTS for inhibitors of ROR gamma transcriptional activity; Drosophila S2 Gal4-VP16 UAS-luciferase, luminescence, 20 h; Potency, µM (doses to about 53.6 µM), for the others: at the top dose activity, negative = inhibition, usual class: inhibitors; actives 3.5% (n = 310,000); AID 2546, 2010;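 further: Gal4-VP16 expression switched on by copper sulfate through the metallothionein promoter; nearly all actives have a fitted effect of over 50% in size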
ELG1 DNA repair: qHTS screen for small molecules that inhibit ELG1-dependent DNA repair in human embryonic kidney (HEK293T) cells expressing luciferase-tagged ELG1 | HEK293T ELG1-luciferase reporter, luminescence, 16 h; DNA damage induced by 5-fluorouridine | Potency, µM (series often up to 46.1 µM), without a hit: at the highest dose activity change, negative = inhibition, actives largely listed as inhibitors | actives 2.3% (n = 330,000) | AID 504467, 2011; further: nearly all actives have a fitted effect of over 55% in size
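In this reporter screen, reduction of luminescence relative to DMSO vehicle indicated activity. Compounds and 5-fluorouridine were added together to 2,000 cells per well, incubated for 16 hr at 37 °C, then developed with ONE-Glo.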
DT40 TDP1 no CPT: qHTS for Inhibitors of human tyrosyl-DNA phosphodiesterase 1 (TDP1): qHTS in cells in absence of CPT; DT40 Tdp1-/- hTDP1 cells, no CPT, ATP luminescence, 48 h; actives 15% (n = 420,000); Potency, µM (series often up to 46.2 µM), inactives show at the highest dose activity change, negative = growth inhibition, hits mostly inhibitors; further: nearly all actives have a fitted effect of over 55% in size
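A cellular qHTS used chicken DT40 cells lacking endogenous Tdp1 but carrying stably transfected human TDP1. Compounds were applied without camptothecin, and cell growth kinetics were judged by ATP-dependent luminescence after ≥48 hr.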
TDP1 cell CPT: qHTS for Inhibitors of human tyrosyl-DNA phosphodiesterase 1 (TDP1): qHTS in cells in presence of CPT; actives 12% (n = 420,000); chicken DT40 Tdp1-/-;hTDP1 cells + 20 nM CPT, ATP luminescence, 48 h; Potency, µM (highest dose often 46.2 µM), for inactives: at the highest dose activity change, negative = growth inhibition, usual class: inhibitors; further: nearly all actives have a fitted effect of over 55% in size
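Cell growth measured by CellTiter-Glo luminescence after a minimum 48 h, 37 C compound exposure with 20 nM CPT in Tdp1-knockout DT40 cells stably expressing hTDP1, seeded 400/well; qHTS titration format.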
RORgamma inh: qHTS for inhibitors of ROR gamma transcriptional activity | Nuclear receptor ROR-gamma (Mus musculus), P51450 | Drosophila S2 Gal4-RORgamma UAS-luciferase reporter, 20 h | Potency, µM (titrated, usually from 53.6 µM), without a hit: at the highest dose activity change, negative = inhibition, actives largely listed as inhibitors | actives 5.4% (n = 310,000) | AID 2551, 2010; further: nearly all actives have a fitted effect of over 60% in size
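Stably transfected Drosophila Schneider cells are the test system, with ROR gamma fused to Gal4 and luciferase under UAS control; luminescence is read after 20 hr of 700 uM copper sulfate induction at ambient temperature.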
ALOX12 inh: Primary qHTS assay for inhibitors of human arachidonate 12S-lipoxygenase (ALOX12): Round 2; Polyunsaturated fatty acid lipoxygenase ALOX12 (Homo sapiens), P18054; purified 12hLO, xylenol orange hydroperoxide absorbance; Potency, µM (highest dose often 108 µM), for the others: at the highest dose activity change, negative = inhibition, actives largely listed as inhibitors; actives 1.1% (n = 580,000); AID 1671190, 2021
Target sequence (P18054 whole entry, looked up): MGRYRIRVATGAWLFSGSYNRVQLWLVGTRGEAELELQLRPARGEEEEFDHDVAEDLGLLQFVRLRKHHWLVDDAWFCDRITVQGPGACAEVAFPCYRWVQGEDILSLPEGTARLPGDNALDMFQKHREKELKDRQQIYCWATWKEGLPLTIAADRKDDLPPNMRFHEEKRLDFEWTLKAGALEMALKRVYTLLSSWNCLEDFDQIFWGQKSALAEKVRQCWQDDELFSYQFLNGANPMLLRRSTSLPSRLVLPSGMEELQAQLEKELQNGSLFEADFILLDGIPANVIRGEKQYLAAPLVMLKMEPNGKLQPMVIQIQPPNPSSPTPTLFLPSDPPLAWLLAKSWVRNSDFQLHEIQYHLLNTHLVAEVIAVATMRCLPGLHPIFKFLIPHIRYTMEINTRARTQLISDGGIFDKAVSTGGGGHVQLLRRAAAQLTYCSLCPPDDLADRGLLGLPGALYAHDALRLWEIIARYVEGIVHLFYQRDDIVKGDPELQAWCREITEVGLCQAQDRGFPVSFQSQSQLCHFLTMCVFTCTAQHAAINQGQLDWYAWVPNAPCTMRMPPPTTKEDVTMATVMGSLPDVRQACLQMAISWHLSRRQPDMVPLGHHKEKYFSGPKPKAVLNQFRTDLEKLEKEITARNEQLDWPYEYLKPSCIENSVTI
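Purified human 12hLO (150 nM final) in 25 mM Hepes, 0.01% Triton X-100, pH 7.0 was preincubated 15 min at room temperature with compound. Then 40 uM arachidonic acid was added, 30 min. Hydroperoxide was read by Fe-XO absorbance ratio 573/405 nm.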
An asterisk follows results filed as active; [ ] = dose if it differs, or a comment. Most compounds without a hit are left out; they make up all but 15% or so of the library. The call rests on the fitted dose curve; in most records, active means well fitted curve in the direction sought with a large enough effect; inconclusive means small, poorly fitted or top-dose-only effect, or another doubt; inactive means no such curve, though single readings can be large; an effect the other way counts as inactive or inconclusive. On the % scale 0 is the no-effect control and ±100 the full control effect; potency means the concentration at half of the fitted maximal effect.

COc1ccc(Cl)cc1NC(=O)Cn1c(=O)n(Cc2ccc(F)cc2)c(=O)c2cccnc21 was read as DT40 TDP1 no CPT 9.2µM*, TDP1 cell CPT inconclusive and ALOX12 inh -16%.
Screening COc1ccc(C(=O)CCN2CCN(c3ccccc3F)CC2)cc1 returned VP16 counter inconclusive, ELG1 DNA repair inconclusive, DT40 TDP1 no CPT 3.7µM*, TDP1 cell CPT 4.6µM*, RORgamma inh 34% and ALOX12 inh -9%.
Screening CN(C)CCNC(=S)Nc1ccc(-c2nc3ccccc3[nH]2)cc1 returned VP16 counter inconclusive, ELG1 DNA repair inconclusive, DT40 TDP1 no CPT -5%, TDP1 cell CPT -3%, RORgamma inh -44% and ALOX12 inh -10%.
Screening CCOC(=O)c1sc2nc(-c3ccco3)c3c(c2c1N)CC(C)(C)OC3 returned VP16 counter inconclusive, ELG1 DNA repair inconclusive, DT40 TDP1 no CPT 21µM*, TDP1 cell CPT 21µM*, RORgamma inh inconclusive and ALOX12 inh inconclusive.
`CC(=O)Nc1cccc(C(=O)OCC(=O)c2ccc[nH]2)c1` gave ALOX12 inh 10%.
For CCOC(=O)c1ccc(NC(=O)c2sc3nc(-c4ccc(F)cc4)cn3c2C)cc1 the results were ALOX12 inh -29%.
Screening C=CCCCCCCCCC(=O)N1CCN(c2cc3c(cc2F)c(=O)c(C(=O)O)cn3CC)CC1 returned VP16 counter 5%, ELG1 DNA repair 2%, DT40 TDP1 no CPT inconclusive, TDP1 cell CPT 21µM*, RORgamma inh 0% and ALOX12 inh 3%.
Nc1ccc(C(=O)N/N=C/c2ccc(N3CCOCC3)s2)cc1 was read as ELG1 DNA repair 11%, DT40 TDP1 no CPT -30%, TDP1 cell CPT -2% and ALOX12 inh 24%.
For Cn1c(N)c(C(=O)COC(=O)c2ccccc2C(=O)c2ccc(Cl)cc2)c(=O)n(C)c1=O the results were ELG1 DNA repair inconclusive, DT40 TDP1 no CPT 15µM*, TDP1 cell CPT inconclusive and ALOX12 inh 15%.
For Cc1ccc(C2CC(=O)N3CN(Cc4ccccc4)CSC3=C2C#N)cc1 (stereo not drawn) the results were ALOX12 inh 5.6µM*.
For Cn1c(-c2cccs2)[n+](C)c2ccccc21 the results were VP16 counter -22%, ELG1 DNA repair inconclusive, DT40 TDP1 no CPT 18µM*, TDP1 cell CPT inconclusive, RORgamma inh 26% and ALOX12 inh 0%.
N#Cc1ccccc1OCC(=O)Nc1cc(S(=O)(=O)N2CCCCC2)ccc1N1CCOCC1 was read as DT40 TDP1 no CPT inconclusive, TDP1 cell CPT inconclusive and ALOX12 inh 9%.
Screening COc1cc(CN2C[C@@H](CO)O[C@@H](n3cnc4c(N5CCN(c6ccccc6)CC5)ncnc43)C2)cc(OC)c1OC returned DT40 TDP1 no CPT 15µM*, TDP1 cell CPT 18µM* and ALOX12 inh -4%.
COc1ccc(-c2nc(C3CC3)nc3c2CCN([S+](=O)([O-])c2cccs2)CC3)cc1 was read as ALOX12 inh 12%[6.33 µM].
For CCCCN(CC)S(=O)(=O)c1ccc(C(=O)Nc2nnc(-c3ccccc3Cl)o2)cc1 the results were VP16 counter 0.79µM*, ELG1 DNA repair inconclusive and RORgamma inh inconclusive.
Screening NC1=NC[C@H](Cc2ccc(O)cc2)N1CC1CCCCC1 returned VP16 counter 3%, ELG1 DNA repair -3%, DT40 TDP1 no CPT 15µM*, TDP1 cell CPT inconclusive, RORgamma inh -24% and ALOX12 inh -18%.
Screening Cc1cc(C)n(-c2cc(-c3ccccc3)nc(C)n2)n1 returned VP16 counter 11%, ELG1 DNA repair -13%, DT40 TDP1 no CPT inconclusive, TDP1 cell CPT 16µM*, RORgamma inh 1% and ALOX12 inh 6%.
`O=[N+]([O-])c1cc(C(F)(F)F)cc([N+](=O)[O-])c1NCCN1CCNCC1` gave VP16 counter 2%, ELG1 DNA repair -4%, DT40 TDP1 no CPT 21µM*, TDP1 cell CPT 21µM*, RORgamma inh -13% and ALOX12 inh -5%.
`Cc1ccc(C)c(N2CCN(S(=O)(=O)c3c(C)[nH]c(C)c3C(=O)N3CCCCC3)CC2)c1` gave VP16 counter -22%, ELG1 DNA repair inconclusive, DT40 TDP1 no CPT inconclusive, TDP1 cell CPT inconclusive, RORgamma inh 22% and ALOX12 inh -10%.
`CCCCNC(=O)c1ccc2c(c1)n(Cc1ccc(F)cc1)c(=O)c1ccnn12` gave ALOX12 inh 10%.
Screening Cc1ccc(CN(C)c2nc(-c3cccnc3)nc3ccccc23)o1 returned VP16 counter 22%, ELG1 DNA repair 10%, DT40 TDP1 no CPT 16µM*, TDP1 cell CPT inconclusive, RORgamma inh 16% and ALOX12 inh 17%.
Cn1c(SCc2ccc(F)cc2)nc2c([nH]c3ccccc32)c1=O was read as DT40 TDP1 no CPT inconclusive, TDP1 cell CPT inconclusive and ALOX12 inh -9%.
COc1ccc(OCC(=O)Nc2nc3ccccc3[nH]2)cc1 was read as VP16 counter 7%, ELG1 DNA repair inconclusive, DT40 TDP1 no CPT inconclusive, TDP1 cell CPT -26%, RORgamma inh 0.79µM* and ALOX12 inh inconclusive.
For CCS(=O)(=O)N(C1CC1)C1CCOC2(CCN(C(=O)c3ccc(OC)cc3)CC2)C1 (stereo not drawn) the results were ALOX12 inh 45%.
Screening CCCc1ccc(Oc2cc(N3CCOCC3)nc(-c3ccccc3)n2)cc1 returned DT40 TDP1 no CPT inconclusive, TDP1 cell CPT 29µM* and ALOX12 inh -28%.
For Cc1cccc(Cn2c(N3CCN(c4cccc(Cl)c4)CC3)nc3c2c(=O)n(C)c(=O)n3C)c1 the results were ALOX12 inh -7%.
